Data: PubChem BioAssay (NCI)
The panel holds about 83,000 compounds, 20% with a hit somewhere; the sample as a whole holds those more often.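 In brief: 96-well plates, 48 h treatment, single concentration, percent growth endpoint.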 Active and inactive are the calls of the source. How the source made its calls: active means growth percent below 10; inactive means the rest.

Tested on: MDA-MB-468 breast
Assay: NCI-60 one-dose screen, 48 h (100 = growth as untreated, 0 = no growth, -100 = all killed)
Details: 10 µM unless noted

| SMILES | growth |
| --- | --- |
| C[n+]1ccccc1C[n+]1ccccc1 | 117% (inactive) |
| COC(=O)/C(CCC=C(C)C)=C1\[C@@H](OC(C)=O)C[C@@]2(C)[C@H]1C[C@@H](O)[C@H]1[C@@]3(C)CC[C@H](NCCO)[C@@H](C)[C@@H]3CC[C@@]12C | 104% (inactive) |
| CCOc1ccc(I)cc1 | 105% (inactive) |
| CCOC(=O)C(C#N)=C1CCN(C)CC1 | 123% (inactive) |
| COc1ccccc1/C=C1\Oc2cc(OCCN3CCC(Cc4ccccc4)CC3)ccc2C1=O | 76.4% (inactive) |
| Cc1[nH]n(C(=S)Nc2nc3cc(Cl)c(F)cc3s2)c(=O)c1N=Nc1ccc(F)c(Cl)c1 | 114% (inactive) |
| COc1cc(C(=O)/C=C/c2cccc(Nc3ccnc4cc(Cl)ccc34)c2)cc(OC)c1OC | -49.5% (active) |
| Clc1ccc2c(c1)C(Br)c1cc(Cl)cc(Cl)c1-2 (centres undefined) | 96.7% (inactive) |
| CCCCCCCC(=O)SCC/C=C/[C@@H]1CC(=O)NCc2cccc(n2)C2=N[C@@](C)(CS2)C(=O)N[C@@H](C(C)C)C(=O)N1 | -10.5% (active) |
